# From PubChem
# NSD2 inh = NSD2 histone methyltransferase inhibitors, primary screen, biochemical, AlphaScreen, single concentration, set 2; Histone-lysine N-methyltransferase NSD2 (Homo sapiens), O96028; NSD2 peptide methylation, 120 min; inhibition, % at 12.5 µM; hit rate 0.54% among 310,000; AID 743445, 2014; in the data active = inhibition above about 50%
# Efflux pump inh = inhibitors of Candida efflux pumps in yeast, primary screen, S. cerevisiae, Nile Red, multiplex | S. cerevisiae Candida pump triplex | inhibition, % at 10 µM | hit rate 0.44% among 330,000 | AID 485275, 2010;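 active = plate passing quality check with inhibition over a set limit, or well fluorescence over plate mean plus 4 SD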;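 note: Nile Red retained in pooled yeast measured as flow cytometry median fluorescence; 0% = buffer negative control and 100% = Enniatin B positive control; higher means more Nile Red kept so more efflux inhibition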
# Rce1 inh = yeast Rce1p protease inhibitors, primary screen, biochemical, fluorescence, cell-free homogeneous; CAAX prenyl protease 2 (Saccharomyces cerevisiae (strain ATCC 204508 / S288c)), Q03530; yeast membranes, quenched prenylated peptide cleavage fluorescence; calls only; hit rate 0.27% among 290,000;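 active = fall in fluorescence gain of 50% or more versus controls, with final raw signal at or below 3038400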;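 note: plate controls were neutral control wells for no effect and wells lacking membranes for full effect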
# V-ATPase pH = regulators of yeast V-ATPase proton pumping, primary screen, pHLuorin cytosolic pH fluorescence. S. cerevisiae. response, % at 10 µM. hit rate 0.37% among 350,000. AID 504577, 2011; in the data active = response mostly above about 7.3%, no sharp cut-off; inactive = mostly below about 5.4%; note: actives read high
# GC-A act = GC-A stimulated cGMP production enhancers – HEK293 GC-A cells, cGMP TR-FRET, EC30 ANP, primary screen; 0% at EC30 ANP, 100% saturating ANP; activation, % at 10 µM; hit rate 0.14% among 370,000; in the data active = activation above about 40%
# GC-B act = human GC-B receptor activators, primary screen, HEK293 GC-B cells, cGMP TR-FRET, EC30 CNP | Atrial natriuretic peptide receptor 2 (Homo sapiens), P20594 | 0% at EC30 CNP, 100% saturating CNP | activation, % at 10 µM | hit rate 0.11% among 370,000 | AID 1920062, 2024;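 active = activation at 10 µM reaching about 35% in either raw or pattern-adjusted values, limit read from the data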
# Target sequence (P20594 whole entry, looked up): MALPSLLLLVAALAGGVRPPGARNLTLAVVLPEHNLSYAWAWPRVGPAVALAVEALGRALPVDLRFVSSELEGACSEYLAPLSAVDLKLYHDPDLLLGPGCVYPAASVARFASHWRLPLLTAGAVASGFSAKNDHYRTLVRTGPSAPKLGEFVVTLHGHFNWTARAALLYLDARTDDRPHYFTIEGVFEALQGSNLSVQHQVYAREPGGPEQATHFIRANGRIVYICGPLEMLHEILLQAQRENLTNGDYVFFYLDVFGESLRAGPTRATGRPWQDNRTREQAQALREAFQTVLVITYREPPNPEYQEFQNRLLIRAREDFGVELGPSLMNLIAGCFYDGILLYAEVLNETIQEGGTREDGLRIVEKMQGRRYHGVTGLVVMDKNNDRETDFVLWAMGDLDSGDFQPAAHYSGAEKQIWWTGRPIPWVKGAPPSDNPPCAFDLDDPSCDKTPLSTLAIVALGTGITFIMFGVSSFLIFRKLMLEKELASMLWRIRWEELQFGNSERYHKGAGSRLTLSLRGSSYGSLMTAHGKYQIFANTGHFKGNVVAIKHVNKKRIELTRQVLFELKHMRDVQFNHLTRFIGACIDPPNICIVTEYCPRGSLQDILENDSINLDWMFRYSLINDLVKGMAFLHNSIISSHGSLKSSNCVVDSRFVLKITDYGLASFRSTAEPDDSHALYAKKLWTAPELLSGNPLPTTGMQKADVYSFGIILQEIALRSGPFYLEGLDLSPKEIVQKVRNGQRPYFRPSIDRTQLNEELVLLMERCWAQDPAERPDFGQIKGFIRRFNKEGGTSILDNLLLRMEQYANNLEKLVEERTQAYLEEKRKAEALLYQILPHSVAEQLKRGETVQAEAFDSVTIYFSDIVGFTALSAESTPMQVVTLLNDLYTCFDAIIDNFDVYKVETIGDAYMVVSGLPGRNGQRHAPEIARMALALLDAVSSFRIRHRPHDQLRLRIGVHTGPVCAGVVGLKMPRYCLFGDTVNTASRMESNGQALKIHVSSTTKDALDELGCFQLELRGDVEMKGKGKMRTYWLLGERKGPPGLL
# Yeast cmpd fluor = compound fluorescence in yeast efflux pump counter-screen; shares compounds with Efflux pump inh; S. cerevisiae AD/pABC3, flow cytometry; fluorescence ratio to DMSO, % at 10 µM; hit rate 4% among 1,700; AID 588517;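 active = fluorescence ratio to DMSO above its plate's cutoff, the plate mean ratio plus 5 SD, cut at about 210% in these data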;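 note: unstained yeast with no Nile Red so the signal is compound autofluorescence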
# CaMdr1 efflux inh = inhibitors of Candida albicans Mdr1 efflux, confirmation, flow cytometry, singleplex, Cherry Pick1 set. inhibition, % at 10 µM. AID 588518, 2011. hit rate 1% among 1,700. shares compounds with Efflux pump inh. S. cerevisiae AD/CaMDR1, Nile Red efflux; in the data active = inhibition above about 26%;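 note: 0% = DMSO vehicle and 100% = reference inhibitor; higher means more Nile Red retained so more efflux inhibition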
# CaCdr2 efflux inh = inhibitors of Candida albicans Cdr2 efflux pump, confirmation, S. cerevisiae AD/CaCDR2, flow cytometry, cherry pick 1, singleplex. hit rate 4% among 1,700. Nile Red retention. AID 588520, 2011. Nile Red retention ratio vs DMSO, % at 10 µM. shares compounds with Efflux pump inh; in the data active = Nile Red retention ratio vs DMSO above about 190%;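 note: higher ratio means more blocking of Cdr2 efflux of the dye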
# Cdr1 pump inh = inhibitors of Candida albicans Cdr1 efflux pump, confirmation, S. cerevisiae AD/CaCDR1, flow cytometry, cherry pick 1, singleplex. inhibition, % at 10 µM. shares compounds with Efflux pump inh. hit rate 1% among 1,700. Nile Red efflux;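 active = inhibition above the screen-wide mean plus twice its standard deviation, cut at about 32% in these data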
# Numbers without * were called inactive; i = inactive; ? = inconclusive; / = no result shown; + = active, no number. The list is not random: actives were taken first. Their share in the collection is about 1.6%.
SMILES,NSD2 inh,Efflux pump inh,Rce1 inh,V-ATPase pH,GC-A act,GC-B act,Yeast cmpd fluor,CaMdr1 efflux inh,CaCdr2 efflux inh,Cdr1 pump inh
COC(=O)c1c(NC(=O)c2ccco2)sc(C(=O)N2CCCC2)c1C,-2,0,i,0,3,2,/,/,/,/
COc1ccc(CSc2nnc(SCc3ccccc3)s2)cc1,5,/,/,/,0,4,/,/,/,/
Oc1ccc(Br)cc1CNc1cccc2cccnc12,13,0,i,-1,-3,-3,/,/,/,/
COc1ccc(S(=O)(=O)N(C)C[C@H]2Oc3c(NC(=O)Nc4ccc(C(F)(F)F)cc4)cccc3C(=O)N([C@H](C)CO)C[C@@H]2C)cc1,/,34*,/,6,/,/,104,0,114,0
CSc1ccc(/C=C/C(=O)OCC(=O)NC2CC2)cc1,1,0,/,0,-1,7,/,/,/,/
CCCCc1ccc(-c2csc(/C(C#N)=C/c3ccc(C)o3)n2)cc1,-12,0,/,5,2,-2,/,/,/,/
CC(=O)Nc1ccc(Nc2nc(C)c([N+](=O)[O-])c(Nc3ccccc3)n2)cc1,4,0,i,-1,56*,58*,/,/,/,/
COc1ccc(-n2c(N)c(C(=O)Nc3c(C)n(C)n(-c4ccccc4)c3=O)c3nc4ccccc4nc32)cc1,1,0.8*,i,-2,5,6,110,0,108,0
O=C(O)C1Sc2[nH]c(=O)sc2C2c3cc(Br)ccc3OC(=O)C12 (stereo not given),47,1.5*,i,0,0,-2,90,0,102,0
CCN(CC)CCNC(=O)c1cc2cc3ccc(OC)cc3nc2o1,25,0,?,-2,3,0,/,/,/,/
CCCNS(=O)(=O)c1ccc2c(c1)n(C)c(=O)n2C,2,0,i,-3,-1,2,/,/,/,/
Cc1nc(Nc2ccc(C(=O)O)cc2)nc(Nc2ccc(C(=O)O)cc2)c1[N+](=O)[O-],/,0,i,2,11,11,/,/,/,/
NC(=O)C1c2ccccc2Oc2ccccc21,-1,4.9*,i,1,6,0,99,0,100,0
Cc1ccc(CCNC(=O)CCNS(=O)(=O)c2ccc3c(c2)c(=O)n(C)c(=O)n3C)cc1,2,9.0*,i,20*,1,6,100,0,89,0
Cc1cc(C)n2c(SCC(=O)N(C)C3CCS(=O)(=O)C3)nnc2n1 (stereo not given),-65,0.6*,i,1,2,1,110,0,109,0
CC(=O)COc1ncnc2c(Cl)cc(Cl)cc12,0,0,i,1,0,-5,/,/,/,/
CCCS(=O)(=O)c1nc(S(=O)(=O)c2ccc(C)cc2)c(NCc2ccco2)s1,-3,10*,i,0,2,5,98,0,87,0
COC(=O)CCCn1cc(CN2CC=CS2(=O)=O)nn1,/,/,/,/,4,-1,/,/,/,/
O=c1oc2ccccc2c(N2CCCC2)c1[N+](=O)[O-],-4,0,i,-2,-4,2,/,/,/,/
COc1ccc(NC(=O)C2OC3OC(C)(C)OC3C3OC(C)(C)OC23)cc1 (stereo not given),-2,1.5*,i,-3,3,0,101,0,120,0
CC(=O)Nc1ccc(C(=O)N/N=C/c2ccc(F)cc2)cc1,-2,0.6*,i,1,-5,-4,95,0,103,0
N#CCC[C@H]1CC[C@]2(CCCN(Cc3cccc4ccccc34)C2)O1,/,/,/,/,-4,-4,/,/,/,/
Cc1ccc2c(c1)-c1c(cnn1CC(=O)NCCc1ccc(O)cc1)CO2,5,/,/,/,1,2,/,/,/,/
O=c1/c(=C/c2ccco2)sc2n1CN(c1ccccc1)CN=2,21,0,i,-1,-10,-2,/,/,/,/
COc1ccc(CCNC(=O)C2CCCN(S(=O)(=O)c3ccc(F)cc3)C2)cc1OC (stereo not given),33,0,i,-3,2,2,/,/,/,/
SMILES,NSD2 inh,Efflux pump inh,Rce1 inh,V-ATPase pH,GC-A act,GC-B act,Yeast cmpd fluor,CaMdr1 efflux inh,CaCdr2 efflux inh,Cdr1 pump inh
CCN(CC)C(=O)CSc1nnc(-c2ccc(C(C)(C)C)cc2)n1-c1ccc(Cl)cc1,-2,/,/,/,0,12,/,/,/,/
O=C(Cc1ccccc1)Nc1ccccc1Sc1ccccc1,-3,0,i,2,3,-7,/,/,/,/
COc1ccc(-c2sc3cc(OC)ccc3c2-c2ccc(OCCN3CCOCC3)cc2)cc1,/,0,/,-1,4,0,92,0,96,0
CCCCN1CCN(C(=O)CSc2nc3cccnc3n2C)CC1,-2,/,/,/,/,/,/,/,/,/
CCOC(=O)c1sc(NC(=O)CC)nc1C,-1,0,i,0,-2,-4,/,/,/,/
COc1cc(OC)cc(-c2sc3ccc(OC)cc3c2-c2ccc(OCCN3CCCCC3)cc2)c1,/,+,/,0,/,/,100,70*,/,103*
CCN(CC)c1ccc2c(Cl)c(Br)c(=O)oc2c1,/,8.6*,i,-62,/,/,452*,1,504*,1
CCCCC1C2=C(CCCC2=O)OC2=C1C(=O)CCC2,-1,7.6*,i,1,2,0,94,0,91,0
CCC1(C(=O)c2ccc(Cl)cc2)C2c3ccccc3OC(=O)C21C(=O)Nc1ccccc1 (stereo not given),/,1.8*,i,-2,-28,-17,84,0,106,0
CCOc1ccccc1NC(=O)N1CCC(C(=O)c2ccc(F)cc2)CC1,7,0,i,-1,-6,-8,/,/,/,/
COc1ccc(CC(=O)Nc2cccc(S(=O)(=O)N3CCCC3)c2)cc1OC,0,0,/,0,-1,3,/,/,/,/
